# Counter-ions that a name gives are not always drawn.
# System: S. cerevisiae NKY1551 his4x/his4B, sporulating
# Experiment: HIS4 meiotic recombination assay sensitivity score (z-score vs DMSO controls); higher = stronger inhibition of sporulation/recombination, active = hit call of the paper;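 active = HIS4 sensitivity z-score above 5 vs DMSO controls; inactive = score 5 or below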
# Procedure: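 NIH Clinical Collection compounds were added 1:100 from stock (about 100 µM final) to S. cerevisiae. Growth: average doubling time (AvgG) over 24 h of BY4741 (wild-type) or AD1-9 (drug-efflux-pump deficient) in rich media. HIS4: the his4x/his4B heteroallelic recombination reporter strain (SK1) was sporulated 5 h with compound at 30°C, then colony density was read on -his plates after 48 h. Sensitivity score = (compound − mean of 8 DMSO controls)/SD of DMSO controls. Hit cutoffs are >2 for growth and >5 for sporulation.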
row,SMILES,HIS4 meiotic recombination assay sensitivity score
1,"COc1cccc2c1C(=O)c1c(O)c3c(c(O)c1C2=O)C[C@@](O)(C(=O)CO)C[C@@H]3O[C@H]1C[C@H](N)[C@@H](O)[C@H](C)O1 [Epirubicin hydrochloride] (stock concentration (mM, diluted 1:100): 9.4)",-1.39 (inactive)
2,"CC(=O)Nc1ccc(CC(=O)O)cc1 [Actarit] (stock concentration (mM, diluted 1:100): 10)",0.62 (inactive)
3,"COc1ccccc1OCCNCC(O)COc1cccc2[nH]c3ccccc3c12 (stereo not given) [Carvedilol] (stock concentration (mM, diluted 1:100): 10)",0.66 (inactive)
4,"c1cnc(N2CCN(Cc3ccc4c(c3)OCO4)CC2)nc1 [Piribedil] (stock concentration (mM, diluted 1:100): 9.7)",-0.82 (inactive)
5,"O=C1c2c(O)cc(O)cc2OC(c2ccc(O)c(O)c2)C1O (stereo not given) [Taxifolin] (stock concentration (mM, diluted 1:100): 10.1)",-0.52 (inactive)
6,"CCC(C)n1ncn(-c2ccc(N3CCN(c4ccc(OCC5COC(Cn6cncn6)(c6ccc(Cl)cc6Cl)O5)cc4)CC3)cc2)c1=O (stereo not given) [Itraconazole] (stock concentration (mM, diluted 1:100): 10.1)",-1.94 (inactive)
7,"Clc1ccc2c(c1)CCc1cccnc1C2=C1CCNCC1 [Desloratadine] (stock concentration (mM, diluted 1:100): 10)",1.24 (inactive)
8,"CC1CNc2c(cccc2S(=O)(=O)N[C@@H](CCCNC(=N)N)C(=O)N2CC[C@@H](C)C[C@@H]2C(=O)O)C1 (stereo not given in full) [Argatroban] (stock concentration (mM, diluted 1:100): 10.1)",0.32 (inactive)
9,"O=C(O[C@H]1[C@H](Oc2ccccc2COC(=O)C2(O)C=CCCC2=O)O[C@H](CO)[C@@H](O)[C@@H]1O)c1ccccc1 (stereo not given in full) [Tremulacin] (stock concentration (mM, diluted 1:100): 10)",-1.23 (inactive)
10,"CN1CCN(CCCN2c3ccccc3Sc3ccc(C(F)(F)F)cc32)CC1 [Trifluoperazine dihydrochloride] (stock concentration (mM, diluted 1:100): 10)",-2.62 (inactive)
11,"OC[C@H]1O[C@@H](Oc2cc(O)cc(/C=C/c3ccc(O)cc3)c2)[C@H](O)[C@@H](O)[C@@H]1O [Piceid] (stock concentration (mM, diluted 1:100): 10)",-1.14 (inactive)
12,"O=C1CCc2ccc(OCCCCN3CCN(c4cccc(Cl)c4Cl)CC3)cc2N1 [Aripiprazole] (stock concentration (mM, diluted 1:100): 10)",-1.42 (inactive)
13,"CNC(=C[N+](=O)[O-])NCCSCc1csc(CN(C)C)n1 [Nizatidine] (stock concentration (mM, diluted 1:100): 10)",-0.53 (inactive)
14,"Cc1ccnc2c1NC(=O)c1cccnc1N2C1CC1 [Viramune] (stock concentration (mM, diluted 1:100): 10)",0.21 (inactive)
15,"O=C(NCCN1CCOCC1)c1ccc(Cl)cc1 [Moclobemide] (stock concentration (mM, diluted 1:100): 10)",-1.83 (inactive)
16,"Cc1ncc([N+](=O)[O-])n1CC(C)O (stereo not given) [Secnidazole] (stock concentration (mM, diluted 1:100): 10)",0.68 (inactive)
17,"CC(C(O)c1ccc(O)cc1)N1CCC(Cc2ccccc2)CC1 (stereo not given) [Ifenprodil] (stock concentration (mM, diluted 1:100): 9.2)",4.63 (inactive)
18,"COc1cc(C)c(Cc2cnc(N)nc2N)cc1OC [Ormetoprim] (stock concentration (mM, diluted 1:100): 10)",-0.05 (inactive)
19,"CN(C)CC[C@@H](c1ccc(Br)cc1)c1ccccn1 [Dexbrompheniramine maleate] (stock concentration (mM, diluted 1:100): 7.3)",7.19 (active)
20,"COc1nc(C)nc(Cl)c1NC1=NCCN1 [Moxonidine hydrochloride] (stock concentration (mM, diluted 1:100): 9.2)",-0.58 (inactive)

row,SMILES,HIS4 meiotic recombination assay sensitivity score
1,"N#Cc1ccc(C(c2ccc(C#N)cc2)n2cncn2)cc1 [Letrozol] (stock concentration (mM, diluted 1:100): 10)",-0.01 (inactive)
2,"CN1CCC(=C2c3ccccc3CCc3sccc32)CC1 [Pizotyline] (stock concentration (mM, diluted 1:100): 10)",9.23 (active)
3,"Cc1cccc(C)c1NC(=O)C(C)N (stereo not given) [Tocainide] (stock concentration (mM, diluted 1:100): 10)",0.7 (inactive)
4,"COc1ccc2c3c1O[C@H]1C[C@@H](O)C=C[C@@]31CCN(C)C2 [Galanthamine] (stock concentration (mM, diluted 1:100): 8.8)",-0.9 (inactive)
5,"CCCCc1oc2ccccc2c1C(=O)c1cc(I)c(OCCN(CC)CC)c(I)c1 [Amiodarone hydrochloride] (stock concentration (mM, diluted 1:100): 9.5)",-0.63 (inactive)
6,"CCN(CC)CC1CCCCN1CC(=O)N1c2ccccc2C(=O)Nc2cccnc21 (stereo not given) [Otenzepad] (stock concentration (mM, diluted 1:100): 10)",-0.63 (inactive)
7,"CCN1CCN(c2cc3c(cc2F)c(=O)c(C(=O)O)cn3C2CC2)CC1 [Enrofloxacin] (stock concentration (mM, diluted 1:100): 10)",1.36 (inactive)
8,"CN1CC(=O)N2[C@H](c3ccc4c(c3)OCO4)c3[nH]c4ccccc4c3C[C@@H]2C1=O [Tadalafil] (stock concentration (mM, diluted 1:100): 10)",-0.28 (inactive)
9,"Nc1nc2ccc(Cl)cc2c2nc(-c3ccco3)nn12 (stock concentration (mM, diluted 1:100): 10)",-0.12 (inactive)
10,"O=C(O[C@@H]1C[C@@H]2C[C@H]3C[C@H](C1)N2CC3=O)c1c[nH]c2ccccc12 [Dolasetron mesylate] (stock concentration (mM, diluted 1:100): 10.4)",-3.34 (inactive)
11,"C[C@]12CC[C@@H]3c4ccc(O)cc4CC[C@H]3[C@@H]1CC[C@@H]2O [Beta-Estradiol] (stock concentration (mM, diluted 1:100): 10)",-2.13 (inactive)
12,"COc1ccccc1N1CCN(CCCNc2cc(=O)n(C)c(=O)n2C)CC1 [Urapidil hydrochloride] (stock concentration (mM, diluted 1:100): 10)",-0.7 (inactive)
13,"O=C(O)Cc1ccccc1Nc1c(Cl)cccc1Cl [Diclofenac] (stock concentration (mM, diluted 1:100): 10)",0.28 (inactive)
14,"CN1CCN(C2=Nc3ccccc3Oc3ccc(Cl)cc32)CC1 [Loxapine succinate] (stock concentration (mM, diluted 1:100): 11)",7.41 (active)
15,"Nc1nnc(-c2cccc(Cl)c2Cl)c(N)n1 [Lamotrigine] (stock concentration (mM, diluted 1:100): 10.3)",-1.72 (inactive)
16,"CCCCC(=O)N(Cc1ccc(-c2ccccc2-c2nnn[nH]2)cc1)[C@H](C(=O)O)C(C)C [Valsartan] (stock concentration (mM, diluted 1:100): 10)",-0.5 (inactive)
17,"CCCCCCCCCCC[C@@H](C[C@@H]1OC(=O)[C@H]1CCCCCC)OC(=O)[C@H](CC(C)C)NC=O [Orlistat] (stock concentration (mM, diluted 1:100): 10)",-1.52 (inactive)
18,"CCN1CCC[C@H]1CNC(=O)c1c(O)c(Cl)cc(Cl)c1OC [Raclopride] (stock concentration (mM, diluted 1:100): 10)",-0.66 (inactive)
19,"CN(CCOc1ccc(CC2SC(=O)NC2=O)cc1)c1ccccn1 (stereo not given) [Rosigltazone hydrochloride] (stock concentration (mM, diluted 1:100): 8.2)",2.69 (inactive)
20,"CCOC(=O)OC(C)OC1=C(C(=O)Nc2ccccn2)N(C)S(=O)(=O)c2ccccc21 (stereo not given) [Ampiroxicam] (stock concentration (mM, diluted 1:100): 10)",1.18 (inactive)

# Reference: the supplement of paper PMC3414501
